A selection: hits, their analogues and other compounds. The true share with any hit is near 2.3%.
HTT ATP protect: protects HTT-Q103 PC12 cells, measured by ATP; PC12 HTT-Q103 induced, cytoprotection, ATP luminescence, 40 h; Potency, µM (series often up to 56.4 µM), hits mostly activators; 230,000 tested, 0.14% active; note: nearly all actives have a fitted effect of over 45% in size
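Compounds were screened for protection of PC12 cells against cell death after tebufenozide induction (100 nM final) of mutant Huntingtin exon 1 (Q103) fused to GFP.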
Coupling enz: inhibits coupling enzyme system, counter-screen for aldolase hits; coupling enzyme system counterscreen, AmpLite Red fluorescence; activity change, negative = inhibition, % at 58.2 µM, hits read low; 290,000 tested, 0.67% active; AID 2472; in the data active = activity change below about -30%
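Fluorescence at 525 nm excitation and 598 nm emission measured inhibition of the coupled detection system without aldolase. Compounds (at 57.5 uM final) were preincubated 10 min at room temperature with coupling enzyme reagent before a 20 min substrate/AmpLite Red step.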
GoLoco inh red: inhibitors of human Gai1-RGS12 GoLoco interaction (red fluorophore) | Gai1:RGS12 GoLoco peptide FP, rhodamine, 10 min | AID 880 | Potency, µM (doses to about 61.6 µM), hits mostly inhibitors | 230,000 tested, 0.44% active; active = well fitted inhibition curve with a large enough effect, not every such curve was filed as active; inactive = no such curve, though single readings can be large or run the other way; note: nearly all actives have a fitted effect of over 30% in size
VDR inhibitor: vitamin D3 receptor (human) inhibition. P11473. VDR-SRC2-3 peptide fluorescence polarization, 2 h. Potency, µM, most hits filed as inhibitors. 400,000 tested, 0.93% active
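Compounds are added to VDR with labelled SRC2-3 coactivator peptide and held 2 h at room temperature. Inhibition of the VDR–peptide interaction is then read as a change in fluorescence polarization.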
JMJD2E inh: JMJD2E (human) inhibition | AID 2147 | Potency, µM (highest dose often 57.1 µM), hits mostly inhibitors | JMJD2E catalytic domain, FDH-coupled NADH fluorescence (FDH is formaldehyde dehydrogenase) | 230,000 tested, 1.6% active | B2RXH2; active = well fitted inhibition curve with a large enough effect, not every such curve was filed as active; inconclusive = small, poorly fitted or top-dose-only effect, or another doubt; inactive = no such curve, though single readings can be large or run the other way; note: nearly all actives have a fitted effect of over 50% in size
Target sequence (B2RXH2 1-337 limits assumed): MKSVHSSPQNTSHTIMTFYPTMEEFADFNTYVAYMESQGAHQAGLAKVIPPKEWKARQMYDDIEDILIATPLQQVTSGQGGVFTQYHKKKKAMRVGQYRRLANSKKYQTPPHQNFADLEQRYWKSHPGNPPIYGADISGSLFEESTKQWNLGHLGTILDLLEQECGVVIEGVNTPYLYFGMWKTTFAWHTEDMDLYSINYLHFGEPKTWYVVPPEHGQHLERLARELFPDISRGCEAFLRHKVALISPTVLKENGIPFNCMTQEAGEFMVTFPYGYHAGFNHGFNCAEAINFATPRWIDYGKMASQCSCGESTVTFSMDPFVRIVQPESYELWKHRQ
HTT aggregate: inhibitors of mutant huntingtin aggregate formation in PC12 cells; PC12 HttQ103-GFP aggregates, Acumen cytometry, 40 h; Potency, µM (titrated, usually from 46.1 µM), usual class: inhibitors; 220,000 tested, 1.1% active; AID 1688; note: nearly all actives have a fitted effect of over 60% in size
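Multiplexed with ATP-based cell death, this channel scores GFP aggregates in PC12 cells expressing inducible HTTex1-Q103-GFP. Induction used 100 nM tebufenozide; compounds were tested in concentration series.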
Numbers stand for hits; . = inactive; ? = inconclusive; / = no result given; ! = not confirmed by another sample; [ ] = another dose, or the depositor's remark. Unless noted, calls come from the whole dose curve; as a rule, active = well fitted curve in the direction sought with a large enough effect; inconclusive = small, poorly fitted or top-dose-only effect, or another doubt; inactive = no such curve, though single readings can be large; an effect the other way counts as inactive or inconclusive.

SMILES	HTT ATP protect	Coupling enz	GoLoco inh red	VDR inhibitor	JMJD2E inh	HTT aggregate
COP(=S)(OC)Oc1ccc([N+](=O)[O-])cc1	.	.	.	16µM	.	/
CN1CCc2nc3sc(C#N)c(N)c3c(-c3cccs3)c2C1	12.6µM	.	.	.	.	.
C[n+]1ccc(-c2ccncc2)cc1	.	.	10µM	.	.	.
CCC(C)C(=O)OC1C2CC3=C4CC(=O)OC(c5ccoc5)[C@]4(C)CCC3[C@@](C)(C2=O)C(CC(=O)OC)C1(C)C (stereo partly drawn)	?	.	.	40µM	.	/
C[C@@H](O)CN(CCN(C[C@@H](C)O)C[C@@H](C)O)C[C@@H](C)O.O=[N+]([O-])O.[Cu]	.[10 µM]	/	.[14.2 µM]	/	/	/
COC(=O)c1ccccc1N	.	/	31.6µM	/	/	/
O=[N+]([O-])c1cc(Cl)c(Cl)c(Cl)c1	.	/	.	/	/	/
CCN1C[C@]2(C)CC[C@H](O)[C@@]34C5C[C@@H]6[C@@H](OC)C[C@@](O)(C5[C@H]6O)[C@@H](CC23)[C@@H]14 (stereo partly drawn)	.	.	.	/	.	/
C[N+](=O)[O-]	.	/	.	/	/	/
CN[C@H]1[C@H]2[C@H]3CCN2C[C@@H]1O3	.	/	/	/	/	/
Nc1nc2c(ncn2[C@@H]2O[C@H](CO)[C@@H](O)[C@@H]2O)c(=[SH+])[nH]1.O=[N+]([O-])c1ccc(O)[c]([Hg])c1	/	/	0.11µM	/	/	/
O=C(CCN1CC2CCC(CC2)C1)c1cccs1	.[10 µM]	/	.[14.2 µM]	44.7µM	/	/
COC(=O)C1=C(C(=O)OC)C2OC1c1cc3ccccc3cc12	/	/	/	8.91µM	/	/
CN1C(=O)C(=Cc2ccccc2Oc2ccc(Cl)c(F)c2)C(=O)N(C)C1=O	.	.	.	28.2µM	.	.
CCOP(=S)(OCC)Oc1nc(Cl)c(Cl)cc1Cl	.	.	.	31.6µM	.	/
CCCCC/C=C\C/C=C\C/C=C\C/C=C\CCCC(=O)OC(CO)CO	.	.	.	35.5µM!	.	/
C[C@@H]1[C@H]2C=C[C@@H]1[C@@H](c1c3ccc(=O)c(O)c-3oc3c(O)c(O)ccc13)[C@@H]2C(=O)O	.[10 µM]	/	/	/	/	/
CC[C@@H]1[C@@H]2Cc3ccc(O)cc3[C@@]1(CC)CCN2C	.[10 µM]	/	.[14.2 µM]	/	/	/
COP(=S)(OC)Oc1ccc(Sc2ccc(OP(=S)(OC)OC)cc2)cc1	.	/	/	50µM	/	.
O=C(CCN1CCN(c2ccccc2)CC1)c1ccc(Br)cc1	/	.	/	89µM	/	/
O=[N+]([O-])c1ccc(O[C@H]2O[C@@H](CO)[C@@H](O)[C@@H](O)[C@@H]2F)c([N+](=O)[O-])c1	.[1.9 µM]	/	/	/	/	/
CCN1CCN(c2ncnc3ccc(Br)cc23)CC1	.[0.074 µM]	.	.	.	.	7.08µM
COC(=O)C1=C(c2ccc3ccccc3c2)C[C@@H]2CC[C@H]1N2C	/	/	/	.	/	/
O=[As](O)(O)c1ccc2nc3cc([As](=O)(O)O)ccc3nc2c1	.[10 µM]	/	.[14.2 µM]	/	/	/
CCOCCOC(C)=O	.	/	28.2µM	/	/	/
SMILES	HTT ATP protect	Coupling enz	GoLoco inh red	VDR inhibitor	JMJD2E inh	HTT aggregate
O=c1cccc2n1C[C@H]1C[C@@H]2CN(CCO)C1	.	/	/	/	/	/
CCCCC/C=C\C/C=C\C/C=C\C/C=C\CCCC(=O)N[C@H](C)CO	?	.	.	35.5µM!	.	/
C=C1C(=O)OC2CC3(C)OC3CCC(C)=CC(OC(C)=O)C12 (stereo not drawn)	/	/	/	70.8µM	/	/
CN1CCN(c2ccc([N+](=O)[O-])c3[nH]o[n+](=O)c23)CC1	.[10 µM]	/	/	/	/	/
O=C1NC(=S)NC(=O)C1=Cc1ccc(OCc2ccccc2)cc1	/	/	/	39.8µM	/	/
CCCCCCCC/C=C\CCCCCCCC(=O)OC[C@@H](COP(O)(O)=S)OC	/	.	/	17.8µM	/	/
CN(C)NC(=O)CCC(=O)O	.	/	.	/	/	/
COc1ccccc1OCC#CCN1CCOCC1	.	.	.	.	.	.
CCCCC/C=C\C/C=C\C/C=C\C/C=C\CCCC(=O)NC1CC1	.	.	.	?	/	/
O=C1C2CC=CCC2C(=O)N1SC(Cl)(Cl)Cl (stereo not drawn)	.	/	.	3.98µM	/	14.1µM
CCOC(=O)NC(O)C(Cl)(Cl)Cl (stereo not drawn)	.	/	/	.	/	.
COc1ccc(/C=C2/C(=O)NC(=O)N(c3ccc(C)c(C)c3)C2=O)cc1CN1C(=O)c2ccccc2C1=O	.[10 µM]	.	.	50.1µM	.	.
CC[C@@H](CO)NC(=O)[C@H]1C=C2c3cccc4c3c(cn4C)C[C@H]2N(C)C1	?	-42	.	32µM	?	/
Cn1c(O)c(C=NC2CC3CCC2(C)C3(C)C)c(=O)[nH]c1=O (stereo not drawn)	.	.	.	.	.	.
